Screening data (PubChem)
GC-B act: human GC-B receptor activators, primary screen, HEK293 GC-B cells, cGMP TR-FRET, EC30 CNP | Atrial natriuretic peptide receptor 2 (Homo sapiens), P20594 | 0% at EC30 CNP, 100% saturating CNP | activation, % at 10 µM | 370,000 compounds, 0.11% hits | AID 1920062, 2024;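 active means activation at 10 µM reaching about 35% in either raw or pattern-adjusted values, limit read from the data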
PLCg1 inh: PLC-gamma1 enzyme inhibitors, primary screen, biochemical, fluorescence, purified enzyme. 1-phosphatidylinositol 4,5-bisphosphate phosphodiesterase gamma-1 (Homo sapiens), P19174. fluorogenic substrate. inhibition, % at 12.2 µM. 370,000 compounds, 0.84% hits; in the data active means inhibition above about 9.5%
Rce1 inhib: yeast Rce1p protease inhibitors, primary screen, biochemical, fluorescence, cell-free homogeneous; CAAX prenyl protease 2 (Saccharomyces cerevisiae (strain ATCC 204508 / S288c)), Q03530; yeast membranes, quenched prenylated peptide cleavage fluorescence; calls only; 290,000 compounds, 0.27% hits; AID 2563, 2010;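 active means fall in fluorescence gain of 50% or more versus controls, with final raw signal at or below 3038400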;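 further: plate controls were neutral control wells for no effect and wells lacking membranes for full effect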
GC-A act: GC-A stimulated cGMP production enhancers – HEK293 GC-A cells, cGMP TR-FRET, EC30 ANP, primary screen. 370,000 compounds, 0.14% hits. AID 1671463, 2021. Atrial natriuretic peptide receptor 1 (Homo sapiens), P16066. 0% at EC30 ANP, 100% saturating ANP. activation, % at 10 µM; in the data active means activation above about 40%
Target sequence (P16066 whole entry, looked up): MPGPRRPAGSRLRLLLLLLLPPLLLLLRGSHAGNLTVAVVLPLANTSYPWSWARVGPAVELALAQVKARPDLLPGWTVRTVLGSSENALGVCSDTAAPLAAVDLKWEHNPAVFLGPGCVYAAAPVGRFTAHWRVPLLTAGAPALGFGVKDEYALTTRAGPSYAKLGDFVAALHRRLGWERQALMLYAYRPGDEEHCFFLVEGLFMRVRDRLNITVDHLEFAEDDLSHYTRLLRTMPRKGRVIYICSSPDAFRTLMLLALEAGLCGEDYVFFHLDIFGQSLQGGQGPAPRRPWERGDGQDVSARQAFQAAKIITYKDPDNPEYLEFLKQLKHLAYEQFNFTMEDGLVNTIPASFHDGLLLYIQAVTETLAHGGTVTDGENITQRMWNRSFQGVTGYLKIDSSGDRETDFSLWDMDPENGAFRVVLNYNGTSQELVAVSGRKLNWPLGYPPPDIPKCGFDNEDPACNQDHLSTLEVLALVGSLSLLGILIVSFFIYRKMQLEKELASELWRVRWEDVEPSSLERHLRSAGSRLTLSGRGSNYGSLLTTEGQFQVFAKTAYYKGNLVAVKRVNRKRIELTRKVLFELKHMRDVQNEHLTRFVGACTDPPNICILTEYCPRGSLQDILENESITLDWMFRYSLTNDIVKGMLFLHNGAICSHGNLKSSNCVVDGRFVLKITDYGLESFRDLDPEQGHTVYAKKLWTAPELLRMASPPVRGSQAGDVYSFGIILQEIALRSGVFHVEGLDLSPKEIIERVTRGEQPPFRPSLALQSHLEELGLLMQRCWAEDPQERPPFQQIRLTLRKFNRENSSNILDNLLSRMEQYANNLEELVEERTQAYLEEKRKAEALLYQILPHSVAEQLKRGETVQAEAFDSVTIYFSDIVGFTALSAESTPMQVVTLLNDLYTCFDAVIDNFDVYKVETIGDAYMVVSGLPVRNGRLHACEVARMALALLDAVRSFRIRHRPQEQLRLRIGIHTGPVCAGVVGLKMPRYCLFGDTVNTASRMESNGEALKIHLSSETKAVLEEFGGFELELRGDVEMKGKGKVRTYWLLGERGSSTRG
M18AAP inhibitor: PfM18AAP inhibitors, malaria aminopeptidase, primary screen, biochemical, QFRET, recombinant enzyme; M18 aspartyl aminopeptidase (Plasmodium falciparum 3D7); H-Glu-NHMec fluorogenic cleavage; inhibition, % at 7.35 µM; 290,000 compounds, 1.2% hits;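 active means inhibition above the campaign mean inhibition over all tested compounds plus 3 SD, cut at about 28% in these data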;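 further: 0% = plate median of test compound wells and 100% = 2 mM ZnCl2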
PLCb3 inh: human PLC-beta3 inhibitors, primary screen, biochemical, fluorescence. 1-phosphatidylinositol 4,5-bisphosphate phosphodiesterase beta-3 (Homo sapiens), Q01970. Purified PLC-beta3, fluorogenic substrate. inhibition, % at 12.2 µM. 370,000 compounds, 0.18% hits; in the data active means inhibition above about 11%;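 further: 0% = median of compound wells on plate and 100% = full blocker control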
* = called active by the depositor; i = inactive; · = no result given; + = active, no number. In the library only some 2.2% were active in any assay of this set; here they are far more common.

SMILES	GC-B act	PLCg1 inh	Rce1 inhib	GC-A act	M18AAP inhibitor	PLCb3 inh
O=C(CSc1ncn[nH]1)NCc1ccccc1Cl	2	3	i	4	29*	1
COC(=O)C1(C)NC(c2ccc(O)cc2)C2C(=O)N(c3ccc(F)cc3)C(=O)C21 (stereo not given)	4	15*	i	2	7	3
COC(=O)c1nn(-c2ccccc2)c(Sc2ccc(C)cc2)c1/C=N/O	-9	3	·	56*	-5	0
CCCc1cc(=O)oc2cc(OCC(=O)NCCc3c[nH]c4ccc(OC)cc34)ccc12	-14	2	i	-11	-7	-2
O=[N+]([O-])c1ccc(NC(=S)NCc2ccncc2)cc1	3	3	i	5	-5	2
COC(=O)c1ccc(Oc2nc(NC(C)C)nc(N(C)C)n2)cc1	4	3	i	-3	3	15*
C=CCCC(=O)N1CCC(C(=O)NC2CCCc3ccccc32)CC1 (stereo not given)	-4	-3	·	6	·	4
CC(Sc1nnc(-c2ccccc2)c(-c2ccccc2)n1)C(=O)NCC1CCCO1 (stereo not given)	-5	12*	·	-21	·	-1
Cc1nc2c(C(=O)N3CCN(C)CC3)cnn2c(C)c1Cc1ccc(Cl)cc1	-2	-107	+	0	3	-159
O=C(Nc1nc(-c2ccccc2)cs1)Nc1ccc(F)cc1F	4	1	i	5	-14	-3
CCCCOc1ccc(Cc2c(COCC)[nH]c(=S)[nH]c2=O)cc1	-6	0	+	-10	6	5
COc1cc([N+](=O)[O-])cc2sc(NC(=O)C3CC3)nc12	-4	1	i	47*	0	-6
O=C(Nc1ccccc1N1CCOCC1)C1CCN(S(=O)(=O)c2ccc(F)cc2)CC1	3	2	+	-6	3	0
Cc1cnc(NC(=O)CSc2nnc(COc3c(C)cccc3C)o2)s1	97*	-1	i	1	28*	-4
O=C1c2c([N+](=O)[O-])cc([N+](=O)[O-])cc2S(=O)N1Cc1ccccc1 (stereo not given)	7	1	i	9	52*	0
C[C@H](O)[C@@H]1CN2CCc3c([nH]c4cccc(-c5ccccc5)c34)[C@@H]2C[C@@H]1N(C)C(=O)c1ccco1	3	-229	·	10	·	-289
CC(=O)Nc1nc(=O)c2ccccc2s1	5	-3	i	-10	30*	-2
O=C(CN1CCN(C/C=C/c2ccccc2)CC1)Nc1cc([N+](=O)[O-])ccc1Cl	2	-1	i	1	6	-1
COC(=O)c1cnn2c3c(c(C)nc12)CCCC3	-5	-103	+	3	1	-157
Cc1ccc(C2(COC(=O)C(C)C)CO2)c(OC(=O)C(C)C)c1 (stereo not given)	3	1	+	3	·	5
COc1cc(C(=O)NC2CCN(C)CC2)ccc1Nc1ncc2c(n1)N(Cc1ccccc1)CCC(=O)N2C	38*	-1	·	33	·	3
CCCCCCN1CCS(=O)(=O)N(Cc2ccc(Cl)cc2)C(C(=O)OC)C1 (stereo not given)	0	1	·	-1	·	1
O=C(NCCc1c[nH]c2ccccc12)[C@H](Cc1c[nH]c2ccccc12)NC1(C(=O)NC2CCCCC2)CCCCCCC1	-14	2	·	-9	·	3
O=C(O)c1cc(NN=Nc2ccc(Br)cc2)cc([N+](=O)[O-])c1	-10	-1	i	43*	-4	-7
Cn1c(Cc2cccs2)nnc1SCC(=O)Nc1ccc2c(c1)OCCO2	5	-1	·	0	·	1
SMILES	GC-B act	PLCg1 inh	Rce1 inhib	GC-A act	M18AAP inhibitor	PLCb3 inh
Cc1cc([N+](=O)[O-])nn1CCCC(=O)N1CCN(c2ccc(F)cc2)CC1	8	-3	i	2	-2	1
Cc1cc(Br)ccc1OCCCN1CCC(C(O)(c2ccccc2)c2ccccc2)CC1	2	1	·	-7	·	-3
Oc1c(Br)cc2oc3c(c2c1CNCc1ccccc1)CCCC3	3	1	i	-4	31*	0
COc1ccc(Nc2c(-c3ccc(OC)cc3)nc3cnccn23)cc1	49*	-30	i	50*	1	-42
O=C(C1CCN(S(=O)(=O)c2ccc3[nH]c(=O)oc3c2)CC1)N1CCCN(Cc2ccccc2)CC1	2	-1	·	2	·	-1
O=[N+]([O-])c1cccc(-c2n[nH]c(=S)n2Cc2ccccc2)c1	0	3	i	2	29*	2
NC(=O)c1c(N)[nH]c(C(=O)c2ccccc2)c1-c1cccc2ccccc12	-1	-27	·	-1	·	-34
c1coc(-c2nnc3n2N=C(c2ccc4c(c2)OCO4)CS3)c1	17	2	·	21	·	4
COc1cccc(/C=N/NC(=S)Nc2cccc(C(=O)O)c2)c1O	-3	-126	i	1	38*	-124
CCc1cccc(Nc2cc(C)n(-c3cccc(CC)c3)c(=O)c2)c1	2	-25	·	3	·	-32
Cc1cc(NC(=O)COC(=O)COc2ccc(C(=O)c3ccccc3)cc2)no1	-1	-4	i	64*	-1	-3
COc1ccc(CC(NC(C)=O)C(=O)NC2CCN(C(=O)NCc3ccccc3)CC2)cc1OC (stereo not given)	-1	3	i	1	-2	6
CN(Cc1ccccc1)C(=O)Cn1nnc(-c2ccccc2)c1COc1ccccc1	1	0	·	-4	·	-2
O=C(/C=C/c1ccc(Br)cc1)c1ccco1	-26	0	i	-33	29*	2
Cc1ccc2nsnc2c1NS(=O)(=O)c1c(C)ccc2nsnc12	9	2	i	-5	6	1
Cc1ccc(C2C(C#N)=C(N)SC(N)=C2C#N)cc1	-3	-119	·	11	42*	-149
CCCn1c(O)c(N=NC(=O)CNC(=O)Cc2ccc(OC)cc2)c2ccccc21	-1	8	+	1	1	-7
COc1ccc(S(=O)(=O)Oc2c(OC)cc(C(=S)N3CCOCC3)cc2OC)cc1	-1	3	i	-1	28*	-6
COc1cccc(Nc2nc(-c3cccc(N4C(=O)c5ccccc5C4=O)c3)cs2)c1	-3	2	i	0	16	-2
CCOC(=O)c1cc(-c2ccccc2)sc1NC(=O)C(C)Sc1nnnn1C (stereo not given)	-7	6	+	-6	6	1
S=c1[nH]nc(-c2ccccc2Br)n1Cc1ccccc1	-1	0	i	-1	31*	-6
